# Experimental data taken from the supplement of paper PMC8728848.
# Only a selection was taken, and the strongest signals are over-represented in it overall.
# B1: NESD (Drosophila melanogaster), NP_610025.1 (protein)
# chain: MGHHHHHHSSGVDLGTENLYFQSMMEVFTFEKSYLERLKEAEAVLSWEGAVMPASQVRSEWKSYVELKIEPAGWQAIWKIPRVICEDLKLRYPTIVYGYVEQVIFDELKAVFVVTAVQDSDVHLPESNEVSLVELWPTVQQENAALNVDTTAECIDRLRFFYTHVWMPWDKDYDDDRDWVQQHLQARIQLVCDLSKNRLPRPLALHMRTLLAEAKYIQQRLDYLELDLSDAESDDEAVELNDSVAEPARKQSKAGSANGCLNVSSLPVTDLMCLHLRMAIIRSEFEILENPEMRRAYSELQSNSLKRLRCSSGRTRQSEDLLVERNSISHVVTLPGKLQQQLELLKLAQTLVKPESKVQLSNTLQDVLSICQSNDDILLSPGEHTIKFLEHLNDNGSLRGLTQPEAILSPAADLSLLPVVCSSDEDSTLLVIDGDYTLSELVLDCRHVRRGILLRNGTLTMRGCRLLGDGSSSTQEGIVCMPGASVELKSCLIENFAVGVSMRPKSSAELGSVQFKTCKTGLELLEKSASVNLQGSKCSFENCALGILADGFVLGEQRTEKVLVLNKFSELQRYNEDNLLGNCSFYNCKKNVRVFNESGQLLAQRSHQQLLEDELGGENKENIQLV
# What was measured:
# Experiment in all cases: glycan array binding signal (z-score within array); higher = stronger binding
# Details in all cases: glycan notation: IUPAC condensed, linker removed
# [1] = molecular target: Fuc(a1-2)Gal
# Outline: (§1)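 Glycan array binding is given as a within-array Z-score, which can be read as non-binding when negative. The arrays, 3228 of them, came from the Consortium for Functional Glycomics database and were retained only where the protein sequence was available. Z-scores were averaged across arrays of the same protein sequence at different concentrations or buffers and across linkers.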
# [2] = molecular target: Fuc(a1-3)[Gal3S(b1-4)]GlcNAc6S
# Outline: as §1
# [3] = molecular target: Gal(a1-3)Gal(b1-4)Glc
# Outline: as §1
# [4] = molecular target: Gal(a1-3)Gal(b1-4)GlcNAc
# Outline: as §1
# [5] = molecular target: Gal(a1-4)Gal(b1-4)Glc
# Outline: as §1
# [6] = molecular target: Gal(b1-3)GlcNAc
# Outline: as §1
# [7] = molecular target: Gal(b1-3)[Fuc(a1-4)]GlcNAc(b1-3)Gal(b1-4)[Fuc(a1-3)]GlcNAc
# Outline: as §1
# [8] = molecular target: Gal(b1-4)Glc
# Outline: as §1
# [9] = molecular target: Gal(b1-4)Glc6S
# Outline: as §1
# [10] = molecular target: Gal(b1-4)GlcNAc(b1-3)Gal(b1-4)GlcNAc
# Outline: as §1
# [11] = molecular target: Gal(b1-4)GlcNAc(b1-3)Gal(b1-4)GlcNAc(b1-3)Gal(b1-4)GlcNAc
# Outline: as §1
# [12] = molecular target: Gal3S(b1-4)GlcNAc
# Outline: as §1
# [13] = molecular target: Gal3S(b1-4)[Fuc(a1-3)]Glc
# Outline: as §1
# [14] = molecular target: Gal3S4S(b1-4)GlcNAc
# Outline: as §1
# [15] = molecular target: Gal3S6S(b1-4)GlcNAc6S
# Outline: as §1
# [16] = molecular target: Gal4S(b1-4)GlcNAc
# Outline: as §1
# [17] = molecular target: Glc(a1-6)Glc(a1-6)Glc
# Outline: as §1
# [18] = molecular target: Man(a1-2)Man(a1-2)Man(a1-6)[Man(a1-3)]Man
# Outline: as §1
# [19] = molecular target: Man(a1-2)Man(a1-3)Man
# Outline: as §1
# [20] = molecular target: Man(a1-2)Man(a1-3)[Man(a1-2)Man(a1-6)]Man(a1-6)[Man(a1-2)Man(a1-2)Man(a1-3)]Man(b1-4)GlcNAc(b1-4)GlcNAc
# Outline: as §1
# [21] = molecular target: Neu5Ac(a2-3)Gal(b1-3)GalNAc(b1-3)Gal(b1-4)GlcNAc
# Outline: as §1
# [22] = molecular target: Neu5Ac(a2-3)Gal(b1-4)[Fuc(a1-3)]GlcNAc6S
# Outline: as §1
# [23] = molecular target: Neu5Ac(a2-6)Gal(b1-4)GlcNAc(b1-2)Man(a1-3)[Gal(b1-4)GlcNAc(b1-2)Man(a1-6)]Man(b1-4)GlcNAc(b1-4)GlcNAc
# Outline: as §1
binder,measurement,setting,value
B1,glycan array binding signal (z-score),[1],0.437
same,glycan array binding signal (z-score),[2],1.18
same,glycan array binding signal (z-score),[3],-0.126
same,glycan array binding signal (z-score),[4],-0.108
same,glycan array binding signal (z-score),[5],-0.242
same,glycan array binding signal (z-score),[6],-0.219
same,glycan array binding signal (z-score),[7],-0.47
same,glycan array binding signal (z-score),[8],3.98
same,glycan array binding signal (z-score),[9],2.75
same,glycan array binding signal (z-score),[10],0.201
same,glycan array binding signal (z-score),[11],0.303
same,glycan array binding signal (z-score),[12],0.142
same,glycan array binding signal (z-score),[13],-0.195
same,glycan array binding signal (z-score),[14],0.201
same,glycan array binding signal (z-score),[15],1.17
same,glycan array binding signal (z-score),[16],0.349
same,glycan array binding signal (z-score),[17],6.3
same,glycan array binding signal (z-score),[18],-0.364
same,glycan array binding signal (z-score),[19],-0.316
same,glycan array binding signal (z-score),[20],0.313
same,glycan array binding signal (z-score),[21],0.016
same,glycan array binding signal (z-score),[22],0.068
same,glycan array binding signal (z-score),[23],0.256
